Source: PubChem BioAssay (National Center for Advancing Translational Sciences (NCATS))
D1 antag = blocks dopamine activation of the human D1 receptor; P21728; HEK293 TREx D1 cells, calcium flux, dopamine EC80; stronger effect = lower value; activity change, negative = inhibition, % at 10 µM; 360,000 compounds, 3.2% hits; AID 504652; in the data active means activity change below about -30%
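After overnight tetracycline induction at 30 C, force-coupled D1 HEK293 cells took up a no-wash calcium dye at room temperature. Compounds were added and monitored 180 s, and the response to EC80 dopamine was then recorded.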
TRHR enhancer = allosterically enhances the human TRH receptor. AID 493056. 360,000 compounds, 0.66% hits. TRHR cells, fluo-8 calcium fluorescence, EC20 TRH enhancement. enhancement, % at 2 µM; in the data active means enhancement above about 30%
Target sequence (P34981 whole entry, looked up): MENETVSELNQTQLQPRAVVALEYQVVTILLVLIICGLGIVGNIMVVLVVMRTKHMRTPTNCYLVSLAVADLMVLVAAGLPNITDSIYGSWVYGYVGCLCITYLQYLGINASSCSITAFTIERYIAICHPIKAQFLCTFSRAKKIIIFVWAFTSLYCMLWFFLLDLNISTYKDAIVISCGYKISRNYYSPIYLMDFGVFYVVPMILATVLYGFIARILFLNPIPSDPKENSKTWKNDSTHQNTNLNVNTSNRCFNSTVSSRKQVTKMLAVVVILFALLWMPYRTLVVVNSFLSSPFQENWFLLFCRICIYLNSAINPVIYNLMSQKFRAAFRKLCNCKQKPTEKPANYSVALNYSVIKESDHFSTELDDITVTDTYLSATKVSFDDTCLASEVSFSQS
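TRHR-expressing cells loaded with fluo-8 calcium dye were read kinetically (ex 480/em 530) during compound addition, then stimulated with an EC20 of TRH (10 nM final). Enhancement of the Gq-mediated intracellular calcium response was scored.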
D1 agonist = agonists of human D1 dopamine receptor; HEK293 T-REx D1 cells, calcium flux, agonist mode; AID 504660; P21728; activation, % at 2 µM; 360,000 compounds, 1% hits
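Inducible HEK293 T-REx D1 cells, force-coupled to calcium signalling, were plated at 4000 cells/well with tetracycline and held overnight at 30 C. After no-wash calcium dye loading, compound-evoked calcium rise over 180 s flagged agonists.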
TRHR agonist = activates the human TRH receptor. P34981. TRHR cells, calcium flux fluo-8, FDSS agonist mode. activation, % at 2 µM. 360,000 compounds, 0.18% hits. AID 493084
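Read-out: compound-evoked intracellular calcium rise in TRHR cells, fluo-8 dye, kinetic FDSS fluorescence at 1 s/cycle following a 10-cycle baseline. Cells cultured overnight before dye loading (30 min–1.5 h, RT).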
D1 PAM = enhances dopamine response at the human D1 receptor | HEK293 TREx D1 cells, calcium flux, dopamine EC20 potentiation | potentiation, % at 10 µM | P21728 | 360,000 compounds, 0.036% hits | AID 504651; in the data active means potentiation above about 30%
Of the large screens only hits and unclear results are named; the others gave an inactive call. This is a sample that favours compounds with a hit; in the whole collection about 4.6% have one here. Unless noted, no stated cut-off is given here; in the data, active means activation above about 30%; inactive means the rest.

CC(=O)Nc1ccc(S(=O)(=O)Nc2ccc3c(c2)CCC3)cc1	D1 antag -56, D1 agonist 52
CCCn1cc(S(=O)(=O)c2ccc(CC)cc2)c(=O)c2cc(F)c(N(CC)CC)cc21	none
Cc1c(CNC2CCCCC2)c(C(=O)O)c(C)n1Cc1ccc(F)cc1	none
CCOC(=O)CNS(=O)(=O)c1ccc(S(=O)(=O)N2CCCC2)cc1	D1 antag -103
COc1cc(NC(=O)C2CCN(c3nnc(C)c4c(C)n(-c5ccccc5)nc34)CC2)cc(OC)c1	D1 antag -40
COc1ccc(C(=O)N2CCC(C(=O)c3ccc(F)cc3)CC2)cc1	none
CCN(CC)S(=O)(=O)c1ccc(C(=O)Nc2nnc(C(C)C)s2)cc1	D1 antag -39.8
NNC(=O)c1cc(O)c(O)c(O)c1	D1 antag -35.5
Cc1ccc(NC(=O)CSc2ccc(-c3ccccn3)nn2)c(C)c1	none
CCOc1cccc2sc(N(CCCN(C)C)C(=O)c3ccc(S(=O)(=O)N(CC)Cc4ccccc4)cc3)nc12	D1 antag -45.2, D1 agonist 33.3
CCCCn1c(=O)c2oc3ccccc3c2n(CC(=O)Nc2cccc(Cl)c2C)c1=O	none
CSc1ccc(C2CC(=O)Nc3c2c(=O)n(C)c(=O)n3C)cc1 (stereo unspecified)	none
COc1cc(CNC2CCC(C)C2)cc(OC)c1 (stereo unspecified)	D1 antag -47.8
C=CCc1ccc(OCCCNCc2ccccc2)c(OC)c1	none
COCCCN1CCN(C2Cc3ccccc3Sc3ccc(Cl)cc32)CC1 (stereo unspecified)	D1 antag -86
O=C(CCC1CCN(C(=O)c2ccco2)CC1)NCc1ccc(F)cc1	D1 antag -50
Cc1ccc2[nH]c(O)c(N=NC(N)=S)c2c1	none
CN(C)S(=O)(=O)N1CCN(c2ccccc2Cl)CC1	none
CCN(CC)CCN1C(=O)C(=O)/C(=C(/O)c2ccc3c(c2)CC(C)O3)C1c1ccc(OC)cc1 (stereo unspecified)	D1 antag -30
COc1ccc(NC(=O)c2c(C)oc3ccc(O)c(CN4CCCCCC4)c23)cc1	none
COc1ccc(C2C=C(c3ccc(Cl)cc3)Nc3nc(NC(C)=O)nn32)cc1 (stereo unspecified)	D1 agonist 40
CC(NC(=O)C1CCCN(S(=O)(=O)c2cccs2)C1)c1ccccc1 (stereo unspecified)	D1 agonist 30
Cc1ccc(C(=O)NCc2nnnn2-c2ccc(C)c(C)c2)cc1	none
C[C@@H]1C[C@H](O)c2cc(Cl)ccc2N1	none
CC(CCc1ccc(O)cc1)NCCC(c1ccccc1)c1ccccc1 (stereo unspecified)	D1 agonist 87.2
CCOC(=O)c1ccc(NC(=O)CSc2nc(-c3ccc(OC)cc3)cc(C(F)(F)F)c2C#N)cc1	none
C/C(=N\NC(=S)NCCc1ccccc1)c1ccc(O)cc1O	D1 antag -39.1 (no result: D1 PAM)
CCN1CCN(c2ccc(S(=O)(=O)N3CCCCC3)cc2NC(=O)c2ccc(C)o2)CC1	D1 antag -48
COc1ccc(Nc2cc(C)nc3ccccc23)cc1	none
COc1ccccc1-c1cc(C(=O)N2CCc3ccccc3C2)c2ccccc2n1	D1 antag -86
COc1ccc(OC)c(NC(=O)CN2CCCN(Cc3ccccc3Cl)S2(=O)=O)c1	none
S=C(NCCc1ccc(Cl)cc1)NC1CCCCC1	D1 antag -41
CN1C(=O)Cc2cc(S(=O)(=O)CCC(=O)Nc3cccc(C(F)(F)F)c3)ccc21	none
O=C(Nc1c(C(=O)N2CCN(c3ccccc3F)CC2)oc2ccccc12)c1ccc(Br)o1	none
CC(=O)NN=C1CCC(c2ccccc2)CC1 (stereo unspecified)	none
Cc1cc(C(=O)COc2cccc3cccnc23)c(C)n1C	none
COc1ccc(NC(=O)CC2C(=O)N(c3ccc(F)cc3)C(=O)N2Cc2ccco2)cc1 (stereo unspecified)	none
CC12CCC(=O)N1C(C(=O)Nc1ccc(F)c(Cl)c1)CS2 (stereo unspecified)	TRHR enhancer 35.1
O=S1(=O)CCOC[C@H](c2ccccc2)N1Cc1ccccc1F	none
CCn1cc(C2N3CC4(C)CN2CC(C)(C3)C4=O)c2ccccc21 (stereo unspecified)	D1 antag -76 (no result: D1 PAM)
COc1ccc(OC)c(CNC(=O)Nc2cn(CC(C)C)c(=O)c3ccccc23)c1	none
C/C(=C\COc1cc(=O)[nH]c2ccccc12)CCC(O)C(C)(C)O (stereo unspecified)	TRHR enhancer 32
Cc1cc(NC(=O)c2c(Cl)c(C)nn2C)no1	none
COCCn1c(CNC(=O)c2cccc(N(C)C)c2)nc2cccnc21	none
O=C(NCc1ccccc1Cl)C1CCCN(S(=O)(=O)c2cnc[nH]2)C1 (stereo unspecified)	D1 antag -44 (no result: D1 PAM)
CCc1ccc(-n2c(=O)c3c4c(sc3n(CC(=O)c3ccc(Cl)cc3)c2=O)CCC4)cc1	none
COC(=O)c1ccc(N2CCN(CCNC(=O)Nc3ccc(OC)cc3)CC2)cc1	none
Cn1c(COc2ccccc2O)[n+](C)c2ccccc21	none
Cc1cccc(C)c1NC(=O)CN(C)C(=O)c1ccc(COc2ccccc2)cc1	none
CC(=O)NC(=S)Nc1ccc(S(=O)(=O)N2CCOCC2)cc1	TRHR enhancer 32
COc1ccc(CCNc2ccc(N3C(=O)CC(C)C3=O)cc2[N+](=O)[O-])cc1OC (stereo unspecified)	D1 antag -33.6
COC(=O)c1cc2c(=O)c3ccccc3oc2nc1/C=C/N(C)C	D1 agonist 76.0, TRHR agonist 35.4
COc1ccc(C(=O)COC(=O)C(C(C)C)N2C(=O)C3C4C=CC(C4)C3C2=O)cc1 (stereo unspecified)	D1 antag -58.8
CCC1=C(c2ccc(C)cc2)S(=O)(=O)N=C1N1CCC(C(=O)NCc2ccc(N(C)C)cc2)CC1	none
CC(C)(C)OC(=O)NCCCCCc1nnc(SCc2cccc(F)c2)o1	D1 antag -36.4
O=C(COC(=O)CC1CCCC1)Nc1cccc(F)c1	D1 antag -31
Cc1ccc(CN(C)C(=O)c2cc(Br)c(Br)s2)o1	D1 antag -35.1
c1ccc(CCn2cnc3ccccc32)cc1	none
CC(=O)N1CCCc2cc(S(=O)(=O)N(C)CC(=O)Nc3ccc(Cl)cc3C)ccc21	none
COc1ccc(C2=NN(C(=O)CSc3nnc(C)c(=O)n3N)C(c3ccco3)C2)cc1 (stereo unspecified)	D1 antag -80
Cn1ccnc1SCC(=O)Nc1cccc(S(=O)(=O)N2CCCCCC2)c1	D1 agonist 31.2
CN(C)c1nc(N)nc(CSc2nnnn2-c2ccc(F)cc2)n1	TRHR enhancer 38.0
COc1ccc(S(=O)(=O)NCCc2cn3ccsc3n2)cc1	D1 antag -45
